Data reported in PubChem BioAssay.
Active and inactive are the calls of the source.

Key:
[1] = test system: Wnt5a (protein binding on small-molecule microarray); assay: small molecules binding Wnt5a protein – biophysical, small-molecule microarray, 635/667 nm fluorescence, primary screen (AID 1142); settings: 635 nm fluorescence, higher = more signal;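 note: fluorescence read at 667 nm with signal to noise per printed feature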
[2] = ATP-based viability of Huh7 replicon cells – cell-based, CellTiter-Glo luminescence, basal, 48 h, cytotoxicity control for HCV replication inhibitor project, primary screen (AID 1143); settings: higher = more signal, called active from +8 up or from −8 down;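 note: Huh7 hepatoma cells carrying a hepatitis C replication reporter with no stimulus; test concentration not given here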
[3] = basal CRE-LacZ reporter activity in PC12 – cell-based, unstimulated, primary screen (AID 1145); settings: no forskolin, luminescence, 4.5 h, higher = more signal, called active from +8 up or from −8 down
[4] = forskolin-driven CRE-LacZ activity in PC12 – cell-based, CRE-LacZ reporter, forskolin-stimulated, primary screen (AID 1146); settings: luminescence, 4.5 h, higher = more signal, called active from +8 up or from −8 down;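 note: PC12 cells with 6xCRE LacZ reporter stimulated by forskolin 10 µM; beta-galactosidase reporter signal reflecting CREB driven transcription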
[5] = target: Streptavidin (Streptomyces avidinii) (UniProt P22629); assay: compounds binding control protein streptavidin – biophysical, small-molecule microarray, 635/667 nm fluorescence, artefact control for SMM compound annotation, primary screen (AID 1147); settings: higher = more signal;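 note: signal reflects streptavidin binding to arrayed compounds as a control protein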
Chain of Streptavidin (Streptomyces avidinii) (P22629 whole entry, looked up): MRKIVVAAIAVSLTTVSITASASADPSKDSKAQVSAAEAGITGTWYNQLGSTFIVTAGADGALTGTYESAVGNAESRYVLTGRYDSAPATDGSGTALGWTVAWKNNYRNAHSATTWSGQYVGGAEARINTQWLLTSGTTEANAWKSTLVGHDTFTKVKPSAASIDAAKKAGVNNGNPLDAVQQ

[6] = probe aInhba binding on compound microarray – biochemical, small-molecule microarray, 635/667 nm fluorescence, primary screen (AID 1148); settings: higher = more signal;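 note: score merges 667nm spot fluorescence with signal-to-noise for antibody binding to printed compounds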
Torsin-1A (Homo sapiens) [7] = target: Torsin-1A (Homo sapiens) (UniProt O14656); assay: TOR1A wild-type binding on microarray – cell lysate, small-molecule microarray, lysate, 635/667 nm, primary screen (AID 1149); settings: COS7 hTOR1A-WT lysate, 635 nm fluorescence, higher = more signal
Chain of Torsin-1A (Homo sapiens) (O14656 whole entry, looked up): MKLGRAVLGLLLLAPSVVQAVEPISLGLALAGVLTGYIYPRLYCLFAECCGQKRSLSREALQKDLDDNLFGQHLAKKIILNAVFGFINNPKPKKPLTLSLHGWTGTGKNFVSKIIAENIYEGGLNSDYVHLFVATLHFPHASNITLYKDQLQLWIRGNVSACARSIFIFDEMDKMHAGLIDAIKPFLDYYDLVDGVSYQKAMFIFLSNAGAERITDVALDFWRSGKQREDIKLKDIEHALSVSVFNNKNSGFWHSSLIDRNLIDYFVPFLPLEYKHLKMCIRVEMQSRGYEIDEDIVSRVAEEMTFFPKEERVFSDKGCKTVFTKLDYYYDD

Torsin-1A (Homo sapiens) [8] = target: Torsin-1A (Homo sapiens) (UniProt O14656); assay: torsin A mutant lysate binding on microarrays – cell lysate, small-molecule microarray, COS7 lysate, 635/667 nm fluorescence, primary screen (AID 1150); settings: COS7 hTOR1A mutant lysate, 635 nm fluorescence, higher = more signal;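 note: score pools 667 nm emission and signal to noise measuring lysate protein binding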
[9] = test system: Sonic hedgehog protein (Shh); assay: Sonic hedgehog microarray binding compounds – biochemical, small-molecule microarray, 635/667 nm fluorescence, primary screen (AID 1151); settings: 635 nm fluorescence, higher = more signal;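 note: Shh protein binding to compounds spotted on small-molecule microarray slides; score combines spot fluorescence intensity with signal-to-noise across triplicate slides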
[10] = optical density shifts of acrAB sulA E. coli – strain DRC41, OD650, 48 h, E. coli filamentation inducer project, primary screen (AID 1152); settings: higher = more signal, called active from +8 up or from −8 down;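 note: E. coli MC1000 strain DRC41 lacking acrAB efflux pump and sulA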
[11] = probe aLefty1 binding on compound microarray – biochemical, small-molecule microarray, 635/667 nm fluorescence, primary screen (AID 1153); settings: higher = more signal;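 note: score merges spot fluorescence with signal-to-noise ratio from the scanned slide images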
[12] = plasmodial surface anion channel blockers, osmotic lysis – cell-based, P. falciparum Indochina, OD700, 1 h, primary screen (AID 1154); settings: P. falciparum Indochina infected RBC osmotic lysis, higher = more signal, called active from +8 up or from −8 down
[13] = plasmodial surface anion channel blockers, osmotic lysis – cell-based, P. falciparum Indochina, OD700, 2 h, primary screen (AID 1155);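 note: lysis reports solute entry through the parasite surface anion channel PSAC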; settings: P. falciparum Indochina infected erythrocytes, higher = more signal, called active from +8 up or from −8 down
[14] = changes in parasitized red cell lysis, either direction – P. falciparum Indochina, OD700, 3 h, PSAC antagonist project, primary screen (AID 1156); settings: P. falciparum-infected erythrocytes, osmotic lysis, higher = more signal, called active from +8 up or from −8 down
[15] = plasmodial surface anion channel blockers, osmotic lysis – cell-based, P. falciparum Indochina, OD700, 18 h, primary screen (AID 1157); settings: P. falciparum Indochina infected erythrocytes, osmotic lysis OD700, 18 h; higher = more signal, called active from +8 up or from −8 down
[16] = S6 kinase pathway phospho-S6 level changes – cell-based, A549, cytoblot, luminescence, serum-stimulated, primary screen (AID 1158); settings: 5 h, higher = more signal;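 note: serum-stimulated A549 lung adenocarcinoma cells; signal is phosphorylated S6 detected by cytoblot immunostaining with HRP secondary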
[17] = target: NADPH oxidase 2 (Homo sapiens) (UniProt P04839); assay: compounds shifting NOX2 Amplex Red fluorescence – cell-based, HEK293-NOX2, PMA-stimulated, NOX inhibitor project, primary screen (AID 1159); settings: 45 min, higher = more signal, called active from +8 up or from −8 down; note: test concentration not given here
Chain of NADPH oxidase 2 (Homo sapiens) (P04839 whole entry, looked up): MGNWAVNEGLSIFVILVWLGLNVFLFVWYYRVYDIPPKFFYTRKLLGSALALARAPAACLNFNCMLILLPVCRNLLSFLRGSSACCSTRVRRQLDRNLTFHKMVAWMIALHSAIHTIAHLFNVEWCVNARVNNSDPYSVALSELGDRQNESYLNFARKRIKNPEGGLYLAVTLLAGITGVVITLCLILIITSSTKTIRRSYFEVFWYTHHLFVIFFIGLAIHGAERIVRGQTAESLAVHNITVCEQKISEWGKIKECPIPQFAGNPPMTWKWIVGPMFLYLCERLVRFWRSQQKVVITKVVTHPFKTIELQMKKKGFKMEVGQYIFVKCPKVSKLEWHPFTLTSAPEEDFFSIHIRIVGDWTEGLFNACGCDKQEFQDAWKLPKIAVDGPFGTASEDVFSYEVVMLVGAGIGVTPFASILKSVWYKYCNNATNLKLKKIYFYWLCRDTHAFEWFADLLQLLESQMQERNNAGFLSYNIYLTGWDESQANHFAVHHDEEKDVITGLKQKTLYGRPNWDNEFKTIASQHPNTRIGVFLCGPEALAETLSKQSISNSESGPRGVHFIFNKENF

[18] = target: NADPH oxidase 4 (Homo sapiens) (UniProt Q9NPH5); assay: compounds shifting NOX4 Amplex Red fluorescence – cell-based, HEK293-NOX4, tetracycline-induced, NOX inhibitor project, primary screen (AID 1160); settings: HEK293-NOX4, Amplex Red H2O2 fluorescence, 45 min; higher = more signal, called active from +8 up or from −8 down
Chain of NADPH oxidase 4 (Homo sapiens) (Q9NPH5 whole entry, looked up): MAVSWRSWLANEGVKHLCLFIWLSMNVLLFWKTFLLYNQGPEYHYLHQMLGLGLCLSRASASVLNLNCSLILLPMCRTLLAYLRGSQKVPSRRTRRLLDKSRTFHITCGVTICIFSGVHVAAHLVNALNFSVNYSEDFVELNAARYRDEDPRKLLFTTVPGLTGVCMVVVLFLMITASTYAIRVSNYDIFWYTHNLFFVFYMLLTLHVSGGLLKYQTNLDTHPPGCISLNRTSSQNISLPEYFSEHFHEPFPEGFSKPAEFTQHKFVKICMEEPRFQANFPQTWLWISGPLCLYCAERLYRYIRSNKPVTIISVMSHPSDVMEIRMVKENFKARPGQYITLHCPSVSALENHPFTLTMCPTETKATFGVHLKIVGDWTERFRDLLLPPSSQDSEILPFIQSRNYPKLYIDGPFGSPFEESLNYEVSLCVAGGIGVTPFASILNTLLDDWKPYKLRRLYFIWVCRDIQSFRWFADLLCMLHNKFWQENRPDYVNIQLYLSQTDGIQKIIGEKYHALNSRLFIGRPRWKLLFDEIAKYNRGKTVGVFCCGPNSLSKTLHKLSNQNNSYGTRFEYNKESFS

[19] = target: NADPH oxidase 5 (Homo sapiens) (UniProt Q96PH1); assay: compounds shifting NOX5 Amplex Red fluorescence – cell-based, HEK293-NOX5, NOX inhibitor project, primary screen (AID 1161); settings: HEK293-NOX5, ionomycin, 45 min, higher = more signal
Chain of NADPH oxidase 5 (Homo sapiens) (Q96PH1 whole entry, looked up): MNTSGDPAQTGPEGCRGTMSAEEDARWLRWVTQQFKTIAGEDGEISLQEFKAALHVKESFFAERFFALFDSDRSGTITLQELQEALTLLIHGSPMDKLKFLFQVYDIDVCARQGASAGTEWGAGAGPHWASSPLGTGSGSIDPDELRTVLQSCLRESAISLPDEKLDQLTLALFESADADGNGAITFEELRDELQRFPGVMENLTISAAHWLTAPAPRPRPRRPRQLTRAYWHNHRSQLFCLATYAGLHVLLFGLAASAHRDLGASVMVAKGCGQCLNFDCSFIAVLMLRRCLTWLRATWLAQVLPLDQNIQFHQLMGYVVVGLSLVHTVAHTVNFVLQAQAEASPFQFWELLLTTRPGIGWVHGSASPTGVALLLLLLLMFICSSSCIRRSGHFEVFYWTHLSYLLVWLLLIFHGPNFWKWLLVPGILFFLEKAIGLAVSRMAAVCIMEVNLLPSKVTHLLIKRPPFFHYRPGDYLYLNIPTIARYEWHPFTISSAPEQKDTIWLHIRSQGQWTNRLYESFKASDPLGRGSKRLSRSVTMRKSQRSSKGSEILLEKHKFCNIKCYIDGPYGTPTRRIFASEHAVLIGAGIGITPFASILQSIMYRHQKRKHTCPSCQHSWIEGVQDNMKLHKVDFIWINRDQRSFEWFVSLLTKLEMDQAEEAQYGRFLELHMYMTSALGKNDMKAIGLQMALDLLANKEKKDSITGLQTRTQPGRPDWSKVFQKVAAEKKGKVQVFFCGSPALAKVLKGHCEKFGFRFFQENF

## CO[C@H]1COC(=O)CC=C[C@@H](C)COC(=O)[C@@H](C)NC(=O)CC=C[C@@H]1C
[1]
  composite z-score: 0.272
[2]
  z-score: -3.48 (inactive)
[3]
  z-score: 0.608 (inactive)
[4]
  z-score: -1.09 (inactive)
[5]
  composite z-score: -0.697
[6]
  composite z-score: -0.218
Torsin-1A (Homo sapiens) [7]
  composite z-score: 2.49
Torsin-1A (Homo sapiens) [8]
  composite z-score: 0.711
[9]
  composite z-score: 2.06
[10]
  z-score: -0.414 (inactive)
[11]
  composite z-score: -0.276
[12]
  z-score: -0.401 (inactive)
[13]
  z-score: -0.599 (inactive)
[14]
  z-score: -0.768 (inactive)
[15]
  z-score: -0.872 (inactive)
[16]
  z-score: 2.57
[17]
  z-score: -0.206 (inactive)
[18]
  z-score: 0.534 (inactive)
[19]
  z-score: 0.984

## C=C[C@H](OC)[C@@H](OC(=O)Nc1ccc(SC)cc1)c1ccc(OC)c(O)c1
[1]
  composite z-score: -0.29
[2]
  z-score: -0.0203 (inactive)
[3]
  z-score: -0.113 (inactive)
[4]
  z-score: -1.26 (inactive)
[5]
  composite z-score: -1.28
[6]
  composite z-score: -0.128
Torsin-1A (Homo sapiens) [7]
  composite z-score: -0.678
Torsin-1A (Homo sapiens) [8]
  composite z-score: 0.157
[9]
  composite z-score: 0.417
[10]
  z-score: 2 (inactive)
[11]
  composite z-score: 0.0004
[12]
  z-score: 18.9 (active)
[13]
  z-score: 2.11 (inactive)
[14]
  z-score: -0.454 (inactive)
[15]
  z-score: -1.02 (inactive)
[16]
  z-score: 0.738
[17]
  z-score: -2.57 (inactive)
[18]
  z-score: -1.35 (inactive)
[19]
  z-score: -0.943

## CC(C)N1CC=CC23O[C@@H]4/C=C\CCCOC(=O)C4[C@H]2C(=O)N(CCCCCO)[C@@H]3C1=O (some centres not stated)
[1]
  composite z-score: -0.22
[2]
  z-score: -0.143 (inactive)
[3]
  z-score: 0.0564 (inactive)
[4]
  z-score: 0.392 (inactive)
[5]
  composite z-score: -1.52
[6]
  composite z-score: -0.244
Torsin-1A (Homo sapiens) [7]
  composite z-score: 1.5
Torsin-1A (Homo sapiens) [8]
  composite z-score: 1.58
[9]
  composite z-score: -0.641
[10]
  z-score: 1.57 (inactive)
[11]
  composite z-score: -0.285
[12]
  z-score: -0.455 (inactive)
[13]
  z-score: 0.0907 (inactive)
[14]
  z-score: 0.658 (inactive)
[15]
  z-score: -0.258 (inactive)
[16]
  z-score: 0.946
[17]
  z-score: 0.845 (inactive)
[18]
  z-score: -0.00488 (inactive)
[19]
  z-score: 1.7

## CN(C)CCCC[C@@H]1NC(=O)[C@@H]2C[C@H](C(=O)O)[C@H](c3ccc(O)cc3)N2C1=O
[1]
  composite z-score: 0.471
[2]
  z-score: -3.87 (inactive)
[3]
  z-score: 0.415 (inactive)
[4]
  z-score: -0.183 (inactive)
[5]
  composite z-score: 0.0842
[6]
  composite z-score: 0.174
Torsin-1A (Homo sapiens) [7]
  composite z-score: 0.939
Torsin-1A (Homo sapiens) [8]
  composite z-score: 0.395
[9]
  composite z-score: 1.92
[10]
  z-score: 2.66 (inactive)
[11]
  composite z-score: 0.616
[12]
  z-score: 0.847 (inactive)
[13]
  z-score: -1.57 (inactive)
[14]
  z-score: -3.19 (inactive)
[15]
  z-score: -1.98 (inactive)
[16]
  z-score: 1.03
[17]
  z-score: -2.71 (inactive)
[18]
  z-score: -3.88 (inactive)
[19]
  z-score: -2.48

## CCN1C(C)=C(C(=O)OC)[C@@H](c2ccccc2)N2C(=O)[C@@]3(C(=O)OC)O[C@@]12[C@@H]1C(=O)N(C)C(=O)[C@@H]13
[1]
  composite z-score: 0.601
[2]
  z-score: -0.674 (inactive)
[3]
  z-score: 0.922 (inactive)
[4]
  z-score: -1.21 (inactive)
[5]
  composite z-score: 0.233
[6]
  composite z-score: -0.157
Torsin-1A (Homo sapiens) [7]
  composite z-score: 0.587
Torsin-1A (Homo sapiens) [8]
  composite z-score: 0.368
[9]
  composite z-score: 0.971
[10]
  z-score: -0.871 (inactive)
[11]
  composite z-score: -0.0954
[12]
  z-score: 0.339 (inactive)
[13]
  z-score: -1.13 (inactive)
[14]
  z-score: 0.0125 (inactive)
[15]
  z-score: -1.65 (inactive)
[16]
  z-score: 0.629
[17]
  z-score: 1.52 (inactive)
[18]
  z-score: -1.65 (inactive)
[19]
  z-score: -0.267

## CSCC[C@@H]1NC(=O)CC=C[C@@H](C)COC(=O)[C@H](CCSC)NC(=O)CC=C[C@@H](C)COC1=O
[1]
  composite z-score: 0.119
[2]
  z-score: -3.38 (inactive)
[3]
  z-score: -0.389 (inactive)
[4]
  z-score: -0.837 (inactive)
[5]
  composite z-score: -0.563
[6]
  composite z-score: -0.146
Torsin-1A (Homo sapiens) [7]
  composite z-score: 0.138
Torsin-1A (Homo sapiens) [8]
  composite z-score: 0.291
[9]
  composite z-score: 0.493
[10]
  z-score: -0.77 (inactive)
[11]
  composite z-score: -0.0559
[12]
  z-score: -0.138 (inactive)
[13]
  z-score: -0.774 (inactive)
[14]
  z-score: -1.73 (inactive)
[15]
  z-score: -1.85 (inactive)
[16]
  z-score: 0.214
[17]
  z-score: -1.26 (inactive)
[18]
  z-score: 0.731 (inactive)
[19]
  z-score: 1.5

## COC(=O)c1c(CC[C@@H](CO)NC(=O)N[C@H](Cn2cc(-c3cncn3C)nn2)C(C)C)oc(C(C)=O)c1C(=O)OC
[1]
  composite z-score: 0.0781
[2]
  z-score: -3.48 (inactive)
[3]
  z-score: 1.01 (inactive)
[4]
  z-score: -1.4 (inactive)
[5]
  composite z-score: 0.341
[6]
  composite z-score: -0.282
Torsin-1A (Homo sapiens) [7]
  composite z-score: 0.422
Torsin-1A (Homo sapiens) [8]
  composite z-score: 0.368
[9]
  composite z-score: 0.75
[10]
  z-score: 2.49 (inactive)
[11]
  composite z-score: -0.148
[12]
  z-score: 0.88 (inactive)
[13]
  z-score: -0.0063 (inactive)
[14]
  z-score: -0.181 (inactive)
[15]
  z-score: -0.519 (inactive)
[16]
  z-score: 2.93
[17]
  z-score: -1.33 (inactive)
[18]
  z-score: 0.591 (inactive)
[19]
  z-score: -0.295

## C[C@H]1COC(=O)[C@@H]2CCCN2C(=O)[C@@H](C)COC(=O)[C@@H]2CCCN2C1=O
[1]
  composite z-score: 0.0246
[2]
  z-score: -0.0001 (inactive)
[3]
  z-score: 0.613 (inactive)
[4]
  z-score: -0.881 (inactive)
[5]
  composite z-score: -0.269
[6]
  composite z-score: 0.0086
Torsin-1A (Homo sapiens) [7]
  composite z-score: -0.213
Torsin-1A (Homo sapiens) [8]
  composite z-score: 0.25
[9]
  composite z-score: 0.355
[10]
  z-score: 0.407 (inactive)
[11]
  composite z-score: -0.147
[12]
  z-score: -0.0889 (inactive)
[13]
  z-score: 0.0593 (inactive)
[14]
  z-score: 0.425 (inactive)
[15]
  z-score: -0.187 (inactive)
[16]
  z-score: 0.33
[17]
  z-score: 0.764 (inactive)
[18]
  z-score: 0.382 (inactive)
[19]
  z-score: -0.406
